Screen size: about 1,500 compounds; about 920 (61%) were called active. The rule behind the calls is not given here. The set was probably picked from earlier hits. The list shows a part of the results. Entries with a potency or affinity are not part of this list.
test: Vero 76 cell cytotoxicity, dose response, cytotoxicity control for VEEV inhibitor project (AID 588719); details: Vero 76 cells viability, cytotoxicity counter-screen; series mostly up to 25 µM; viability: at the top concentration

Row | SMILES | viability
1 | Cc1ccccc1NC(=S)/C(=C(\[O-])c1ccc(C)c([N+](=O)[O-])c1)[n+]1ccccc1 | 97.6% (inactive)
2 | O=C(Nc1ccccc1)c1cccc(Cn2cc(C(F)(F)F)ccc2=O)c1 | 80.6% (inactive)
3 | Cc1cc(C(=O)NC2CCCc3c2cnn3-c2cccc(C)c2C)no1 (stereo not given) | 64.3% (inactive)
4 | CCOC(=O)C1C(=O)C(=O)N(C2CCCCC2)C1C(=O)OCC (stereo not given) | 99.2% (inactive)
5 | C/C(N)=C(/C#N)C(=O)COC(=O)c1cc(C)n(-c2ccc(F)cc2)c1C | 76.3% (inactive)
6 | CCCn1c(SCC(=O)N(C)C2CCS(=O)(=O)C2)nc2sc3c(c2c1=O)CCC3 (stereo not given) | 73.6% (inactive)
7 | CN(C(=O)CCN1C(=O)/C(=C/c2ccccc2F)SC1=S)C1CCS(=O)(=O)C1 (stereo not given) | 97.8% (inactive)
8 | Cc1cccc(C)c1OCC(=O)N(Cc1cccs1)C1CCS(=O)(=O)C1 (stereo not given) | 88% (inactive)
9 | O=C(Cn1c(=O)sc2ccccc21)Nc1nc2c(s1)CCCC2 | 97.1% (inactive)
10 | NC(=O)CC(NC(=O)Cc1ccc(Br)cc1)c1ccc(N2CCC(Cc3ccccc3)CC2)c([N+](=O)[O-])c1 (stereo not given) | 75.1% (inactive)
11 | CCCCCCCCCC(=O)N[C@@H]1c2cc(OC)c(OC)cc2C[C@H]1OCc1ccccc1 | 81.8% (inactive)
12 | COc1ccccc1C(CNC(=O)CNC(=O)c1ccc(Cl)c(Cl)c1)N1CCCC1 (stereo not given) | 89% (inactive)
13 | COc1ccc(/C=N/NC(=O)c2cc[n+]([O-])cc2)cc1OC | 94.5% (inactive)
14 | CCCn1nc(NC(=O)c2cccs2)c2cc3cccc(C)c3nc21 | 83% (inactive)
15 | CN(C)CCCN(C(=O)c1cc(-c2cccs2)nc2ccccc12)c1nc2ccc(F)cc2s1 | 81% (inactive)
16 | C/C(=N/OCO/N=C(/C)c1ccc(F)cc1)c1ccc(F)cc1 | 81.7% (inactive)
17 | C/C(=N\NC(=O)c1ccc(N/N=C(\C)c2ccc(O)cc2)cc1)c1ccc(O)cc1 | 86% (inactive)
18 | Cc1ccc(S(=O)(=O)C2(C(=O)NCc3ccccc3Cl)CC2)cc1 | 86% (inactive)
19 | Cc1ccccc1CN(C)C(C)C(=O)Nc1ccccc1F (stereo not given) | 92.6% (inactive)
20 | Cc1ccccc1NC(=NCCCN1CC1)Nc1ccccc1C | 82.8% (inactive)
21 | O=C1C2CCCN2C(c2cccs2)N1c1ccc(Cl)cc1 (stereo not given) | 86.3% (inactive)
22 | C[C@@H]1CN([C@H](C)CO)C(=O)CCCn2nncc2CO[C@H]1CN(C)C(=O)C1CC1 | 102% (inactive)
23 | CC(C)[N+]1=C2C=CC=CC=C2SC12C([N+](=O)[O-])=CC(=[N+]([O-])[O-])C=C2[N+](=O)[O-] (stereo not given) | 84.7% (inactive)
24 | Cc1ccc(CS(=O)Cc2ccc(C(=O)N3CCN(c4cccc(C)c4C)CC3)o2)cc1 (stereo not given) | 97.3% (inactive)
25 | O=C(Nc1csc([N+](=O)[O-])c1)Nc1ccccc1Cl | 82.5% (inactive)
26 | CCC(=O)N1CCN(c2ccc(Cl)cc2NC(=O)c2cccc([N+](=O)[O-])c2)CC1 | 99.8% (inactive)
27 | COc1ccc(Cl)cc1C=CC=Nc1ccc(S(N)(=O)=O)cc1 | 73.1% (inactive)
28 | N#Cc1cccc(NC(=O)CSc2n[nH]c(=O)[nH]c2=O)c1 | 90.3% (inactive)

Row | SMILES | viability
29 | Cc1ccc(CN2CCCC(C(=O)c3ccc4c(c3)OCO4)C2)cc1C (stereo not given) | 87.6% (inactive)
30 | O=[N+]([O-])c1cccc(C([O-])=C(C(=S)Nc2cccc3ccccc23)[n+]2ccccc2)c1 | 93% (inactive)
31 | COc1ccc(N2CCCC2)c(NC(=O)c2ccc([N+](=O)[O-])o2)c1 | 97.5% (inactive)
32 | O=[N+]([O-])c1cccc(/C([O-])=C(/C(=S)Nc2cccc3ccccc23)[n+]2ccccc2)c1 | 103% (inactive)
33 | Cc1nc(N)[nH]c(=O)c1CCCNc1ccc([N+](=O)[O-])cc1 | 90.7% (inactive)
34 | C=CCNCCCCOc1ccc(OCc2ccccc2)cc1 | 92.5% (inactive)
35 | CCn1c(=O)c([N+](=O)[O-])c(NCc2ccc3c(c2)OCO3)c2ccccc21 | 86% (inactive)
36 | Cc1ccc(Nc2nc(=O)c3cccnc3s2)c(Br)c1 | 98.6% (inactive)
37 | CCN1C/C(=C\c2cc(OC)c(OC)c(OC)c2)C2=NN(c3ccccc3)C(c3cc(OC)c(OC)c(OC)c3)C2C1 (stereo not given) | 86.3% (inactive)
38 | CC(C)CN1C(=O)/C(=C(/C#N)C(=O)NC2CCCCC2)c2ccccc21 | 85.1% (inactive)
39 | Cc1ccc(SCCC(=O)Nc2nccs2)cc1 | 96.8% (inactive)
40 | COc1ccc(C(=O)NC2CCCc3c2cnn3-c2cccc(C)c2C)o1 (stereo not given) | 74.2% (inactive)
41 | Cn1c(CCN2CCCCC2)nc2cc(NC(=O)COc3ccc([N+](=O)[O-])cc3)ccc21 | 87.6% (inactive)
42 | COc1ccc(Cl)cc1S(=O)(=O)N1CCN(C(=O)c2n[nH]c(=O)c3ccccc23)CC1 | 86.1% (inactive)
43 | O=c1oc(C2(O)CCCCC2)cc2ccc(-c3ccc4[nH]ccc4c3)cc12 | 57% (inactive)
44 | O=C(C=Cc1cccc(Cl)c1)c1ccccc1 | 94.6% (inactive)
45 | Cc1cc(NC(=O)C(C)SCC(=O)N(Cc2ccccc2)c2ccccc2)no1 (stereo not given) | 80.7% (inactive)
46 | Cc1cc(NC(=O)COC(=O)c2cc(S(=O)(=O)N(C)c3ccccc3)ccc2Cl)no1 | 92.1% (inactive)
47 | Cc1nc(N)ncc1Sc1ccccc1 | 85.3% (inactive)
48 | O=C(O)c1cc(-c2ccc3ccccc3c2)nc2ccc(F)cc12 | 94.6% (inactive)
49 | O=C(/C=C/c1ccnc2ccccc12)c1cccs1 | 94.5% (inactive)
50 | O=C(CSc1nc2ccc(Cl)cc2[nH]1)c1cccs1 | 82% (inactive)
51 | COc1cccc(N2CCN(c3ccc(S(=O)(=O)N4CCN(C)CC4)cc3[N+](=O)[O-])CC2)c1 | 71% (inactive)
52 | CN1CCN(c2ccc(CNS(=O)(=O)c3ccccc3)cc2)CC1 | 91.8% (inactive)
53 | COc1ccc(N2CCN(CCCn3c(=S)[nH]c4ncccc4c3=O)CC2)cc1 | 86.2% (inactive)
54 | C#CCSc1nc(=O)c2cccnc2n1-c1ccc(C)cc1 | 102% (inactive)
55 | CCN(CC)CC(=O)Nc1ccc(/C(C)=N/NC2=NCCN2)cc1 | 87.9% (inactive)

Reference: PubChem BioAssay AID588719 (Southern Research Specialized Biocontainment Screening …, 2011)
